The values that follow come from PubChem BioAssay (Tox21).

Experiment [1] can be described thus: qHTS assay to identify small molecule agonists of the androgen receptor (AR) signaling pathway in the presence of an antagonist - cell viability counter screen (AID 1259379; active = well fitted curve in the direction sought with a large enough effect in the repeat runs; an effect the other way counts as inactive or inconclusive; note: nearly all actives have a fitted effect of over 25% in size; note: potency is the fitted concentration of half-maximal effect;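 for activity change, negative = cytotoxicity: MDA-kb2 human breast cancer cells carrying an MMTV luciferase reporter; series mostly up to about 92 µM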). The procedure, abridged:
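Fluorescence from CellTiter-Fluor, added after 15 hr and read 1 hr later, gave cell viability. Cells were MDA-kb2 exposed to compounds (15 concentrations) in the presence of 3.0uM nilutamide at 37C, 0% CO2.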
On the technique in general: qHTS replaces the single test concentration by a dilution series.

Experiment [2] is described as follows: qHTS assay to identify small molecule agonists of the estrogen receptor beta (ER-beta) signaling pathway - cell viability counter screen (AID 1259380; active = well fitted curve in the direction sought with a large enough effect in the repeat runs; an effect the other way counts as inactive or inconclusive; note: nearly all actives have a fitted effect of over 30% in size; note: potency is the fitted concentration of half-maximal effect). The method in brief:
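Same-well viability counter screen. Cells: ER-beta-UAS-bla HEK293T, plated 6 hr before compound, in 2% charcoal-stripped FBS. Compound exposure 16 hr, 37C; viability by CellTiter-Glo luminescence after 30 min at room temperature.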

Experiment [3] addresses Androgen receptor (Homo sapiens) (UniProt P10275). In words: qHTS assay to identify small molecule agonists of the androgen receptor (AR) signaling pathway in the presence of an antagonist (AID 1259381). Note: nearly all actives have a fitted effect of over 15% in size. Note: potency is the fitted concentration of half-maximal effect. The procedure, abridged: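 Cells are MDA-kb2 (human breast carcinoma, MMTV-luc, AR/GR responsive). Nilutamide is present at 3.0uM final throughout; compounds are added at 15 concentrations and incubated 16hr at 37C before ONE-Glo luminescence detection.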

Experiment [4] in a line: qHTS assay to identify small molecule antagonists of the estrogen receptor beta (ER-beta) signaling pathway - cell viability counter screen (AID 1259382; active = well fitted curve in the direction sought with a large enough effect in the repeat runs; an effect the other way counts as inactive or inconclusive; note: nearly all actives have a fitted effect of over 55% in size; note: potency is the fitted concentration of half-maximal effect;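 for activity change, negative = cytotoxicity: HEK293T cells carrying ER-beta-UAS-bla reporter stimulated with estradiol; series mostly up to about 92 µM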). The procedure, abridged:
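Following a 6 hr plating period, HEK293T cells carrying a UAS-driven beta-lactamase reporter under ER-beta control received compounds and 1nM E2 (final). After 16 hr at 37C and 2 hr substrate loading, CellTiter-Glo luminescence indicated viability.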

The target of experiment [5] is Estrogen receptor (Homo sapiens) (UniProt P03372). The experiment can be described thus: qHTS assay to identify small molecule agonists of the estrogen receptor alpha (ER-alpha) signaling pathway in the presence of an antagonist (AID 1259383). Note: top concentration of the series differs between compounds; nearly all actives have a fitted effect of over 15% in size. The procedure, abridged: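 Cells are hormone-deprived for 5 days (charcoal-stripped FBS, no phenol red), plated for 24hr, spiked with 10.0nM ICI-182,780, then dosed at 15 concentrations. After 22hr at 37C, ONE-Glo luminescence reports ERE-luciferase activity.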
Estrogen receptor (Homo sapiens), sequence (P03372 whole entry, looked up): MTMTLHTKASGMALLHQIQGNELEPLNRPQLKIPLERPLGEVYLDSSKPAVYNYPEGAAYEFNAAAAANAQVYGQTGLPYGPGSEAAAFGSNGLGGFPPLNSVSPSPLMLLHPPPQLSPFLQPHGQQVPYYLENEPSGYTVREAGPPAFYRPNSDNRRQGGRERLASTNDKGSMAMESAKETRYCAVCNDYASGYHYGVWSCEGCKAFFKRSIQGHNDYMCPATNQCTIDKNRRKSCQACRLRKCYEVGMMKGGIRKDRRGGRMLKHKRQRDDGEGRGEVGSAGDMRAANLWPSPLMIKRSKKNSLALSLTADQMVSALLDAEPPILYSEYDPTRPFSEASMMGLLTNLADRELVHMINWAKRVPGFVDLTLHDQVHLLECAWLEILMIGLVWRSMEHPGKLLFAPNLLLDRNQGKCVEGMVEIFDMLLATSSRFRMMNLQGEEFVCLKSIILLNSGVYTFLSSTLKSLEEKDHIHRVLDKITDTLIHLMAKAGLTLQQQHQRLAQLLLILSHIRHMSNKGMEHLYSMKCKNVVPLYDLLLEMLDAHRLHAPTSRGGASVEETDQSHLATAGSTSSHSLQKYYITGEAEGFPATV

Experiment [6] in a line: qHTS assay to identify small molecule agonists or antagonists of the thyroid stimulating hormone receptor (TSHR) signaling pathway - wild type cell line counter screen (AID 1259384). The method in brief:
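Counter screen in untransfected Hek293: compounds (15-point titration, triplicate) plus phosphodiesterase inhibitor Ro20-1724 added after 18 h plating; 30 min RT. Intracellular cAMP via competitive d2/cryptate immunoassay, 1 h incubation.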

In experiment [7] the target is Thyrotropin receptor (Homo sapiens) (UniProt P16473). In words: qHTS assay to identify small molecule antagonists of the thyroid stimulating hormone receptor (TSHR) signaling pathway (AID 1259385). Note: nearly all actives have a fitted effect of over 20% in size. Note: potency is the fitted concentration of half-maximal effect. The procedure, abridged: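 Antagonist mode: compound-treated TSHR-expressing HEK293 cells were stimulated with 1.5 ng/mL TSH (final) in presence of Ro20-1724 for 30 min at RT. HTRF cAMP detection after 1 h; each compound tested at 15 concentrations, triplicate.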
Thyrotropin receptor (Homo sapiens), sequence (P16473 whole entry, looked up): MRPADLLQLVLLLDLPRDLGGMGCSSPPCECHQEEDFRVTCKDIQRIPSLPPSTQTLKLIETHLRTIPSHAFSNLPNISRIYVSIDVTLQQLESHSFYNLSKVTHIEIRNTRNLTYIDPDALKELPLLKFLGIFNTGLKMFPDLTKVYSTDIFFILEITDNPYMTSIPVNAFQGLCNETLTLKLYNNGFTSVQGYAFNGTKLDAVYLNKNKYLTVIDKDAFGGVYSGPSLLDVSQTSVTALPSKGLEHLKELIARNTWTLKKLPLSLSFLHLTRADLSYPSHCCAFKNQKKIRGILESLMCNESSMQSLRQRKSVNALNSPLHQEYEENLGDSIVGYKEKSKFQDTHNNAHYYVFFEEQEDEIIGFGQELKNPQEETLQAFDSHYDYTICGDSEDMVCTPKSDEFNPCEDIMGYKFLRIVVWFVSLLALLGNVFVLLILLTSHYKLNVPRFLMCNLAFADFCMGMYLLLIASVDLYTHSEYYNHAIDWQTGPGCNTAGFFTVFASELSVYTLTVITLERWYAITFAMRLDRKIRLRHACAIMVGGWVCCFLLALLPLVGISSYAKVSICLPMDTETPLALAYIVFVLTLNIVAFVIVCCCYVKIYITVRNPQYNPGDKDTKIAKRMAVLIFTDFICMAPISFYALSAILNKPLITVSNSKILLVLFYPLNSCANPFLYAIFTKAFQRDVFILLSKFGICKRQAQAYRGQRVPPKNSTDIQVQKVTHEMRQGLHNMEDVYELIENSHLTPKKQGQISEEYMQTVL

Experiment [8] can be described thus: qHTS assay to identify small molecule agonists of the estrogen receptor alpha (ER-alpha) signaling pathway in the presence of an antagonist - cell viability counter screen (AID 1259386; active = well fitted curve in the direction sought with a large enough effect in the repeat runs; an effect the other way counts as inactive or inconclusive;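 note: cells exposed to compounds for 22 h at 37 °C before the viability read; nearly all actives have a fitted effect of over 30% in size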; note: potency is the fitted concentration of half-maximal effect; for activity change, negative = cytotoxicity: series mostly up to about 92 µM). The procedure, abridged: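 Cells are starved of estrogens for 5 days in charcoal-stripped serum, seeded for 24hr and co-treated with ICI-182,780 (10.0nM final) and test compounds. After 22hr at 37C, viability is read as CellTiter-Fluor fluorescence.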

For experiment [9], the target named is Progesterone receptor (Homo sapiens) (UniProt P06401). In words: qHTS assay to identify small molecule agonists of the progesterone receptor (PR) signaling pathway (AID 1346784). Note: nearly all actives have a fitted effect of over 30% in size. The procedure, abridged:
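Using charcoal-stripped serum (2%) to limit endogenous steroids, PR-UAS-bla HEK 293T cells received compounds for 16 hr at 37C after 6 hr plating; beta-lactamase FRET fluorescence was recorded following 2 hr substrate loading at room temperature.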

Several values for one entry are separate records, joined by “and”; a condition that tells them apart may be missing. Identical values can stand only once. Unmarked numbers belong to inactive results. Records with an inconclusive call do not appear. Activity calls are given as the source filed them. Unless noted, calls come from the whole dose curve.
% is set by controls: 0 for no effect and ±100 for the full control effect.

Progesterone receptor (Homo sapiens), sequence (P06401 whole entry, looked up): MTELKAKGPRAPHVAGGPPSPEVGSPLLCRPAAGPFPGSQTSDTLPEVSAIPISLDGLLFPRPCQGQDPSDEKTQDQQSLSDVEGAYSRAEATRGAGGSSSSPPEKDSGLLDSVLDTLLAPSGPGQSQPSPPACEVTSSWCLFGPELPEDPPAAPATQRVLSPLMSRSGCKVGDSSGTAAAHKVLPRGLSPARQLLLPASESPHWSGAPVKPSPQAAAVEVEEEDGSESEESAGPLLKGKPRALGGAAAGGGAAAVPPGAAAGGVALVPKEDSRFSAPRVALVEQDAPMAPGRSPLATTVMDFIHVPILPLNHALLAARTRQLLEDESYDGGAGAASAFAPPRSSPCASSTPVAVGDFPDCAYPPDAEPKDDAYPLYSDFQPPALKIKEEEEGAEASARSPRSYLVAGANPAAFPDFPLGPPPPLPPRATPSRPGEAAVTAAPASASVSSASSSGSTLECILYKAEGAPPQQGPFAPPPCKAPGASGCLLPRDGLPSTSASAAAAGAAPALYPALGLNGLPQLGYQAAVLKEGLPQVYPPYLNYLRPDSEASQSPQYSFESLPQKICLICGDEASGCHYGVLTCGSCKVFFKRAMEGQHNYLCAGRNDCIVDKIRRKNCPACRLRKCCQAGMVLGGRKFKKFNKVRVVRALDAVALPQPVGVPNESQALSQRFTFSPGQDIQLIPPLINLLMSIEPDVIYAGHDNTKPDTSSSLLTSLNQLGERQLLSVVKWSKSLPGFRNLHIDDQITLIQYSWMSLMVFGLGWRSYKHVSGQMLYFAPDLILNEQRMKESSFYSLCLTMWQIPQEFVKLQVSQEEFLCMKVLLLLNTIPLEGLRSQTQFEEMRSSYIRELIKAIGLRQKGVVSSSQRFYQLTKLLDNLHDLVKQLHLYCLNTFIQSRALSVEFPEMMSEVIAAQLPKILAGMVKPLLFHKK
Androgen receptor (Homo sapiens), sequence (P10275 whole entry, looked up): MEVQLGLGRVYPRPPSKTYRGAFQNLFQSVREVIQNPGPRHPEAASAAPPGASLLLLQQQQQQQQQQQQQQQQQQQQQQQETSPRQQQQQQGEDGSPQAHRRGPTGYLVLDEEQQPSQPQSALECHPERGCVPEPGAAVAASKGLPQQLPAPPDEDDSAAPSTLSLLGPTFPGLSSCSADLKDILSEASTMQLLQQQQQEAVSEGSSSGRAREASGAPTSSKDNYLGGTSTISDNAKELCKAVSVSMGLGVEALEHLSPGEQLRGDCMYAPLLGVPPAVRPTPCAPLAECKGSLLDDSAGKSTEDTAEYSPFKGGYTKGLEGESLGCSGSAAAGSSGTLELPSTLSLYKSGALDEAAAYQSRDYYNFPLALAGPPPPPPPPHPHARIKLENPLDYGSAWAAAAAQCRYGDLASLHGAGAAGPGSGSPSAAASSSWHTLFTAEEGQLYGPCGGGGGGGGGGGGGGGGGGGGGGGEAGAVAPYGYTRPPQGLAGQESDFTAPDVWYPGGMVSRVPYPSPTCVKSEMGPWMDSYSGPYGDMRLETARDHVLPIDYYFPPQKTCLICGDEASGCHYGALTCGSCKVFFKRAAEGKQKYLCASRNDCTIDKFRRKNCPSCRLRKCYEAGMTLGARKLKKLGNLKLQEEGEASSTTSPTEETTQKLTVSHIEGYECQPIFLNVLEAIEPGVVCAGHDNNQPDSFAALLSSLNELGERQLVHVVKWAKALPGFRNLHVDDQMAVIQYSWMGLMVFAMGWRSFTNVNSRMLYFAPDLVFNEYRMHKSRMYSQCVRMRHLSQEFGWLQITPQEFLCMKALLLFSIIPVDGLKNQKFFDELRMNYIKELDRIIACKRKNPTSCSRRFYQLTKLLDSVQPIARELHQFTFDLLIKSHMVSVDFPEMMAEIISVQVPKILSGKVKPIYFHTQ

For the compound `COc1cc(C(C)C)c2c(c1)S(=O)(=O)N(COc1cc(=O)n3cccc(OCCN4CCCCC4)c3n1)C2=O`, the activity change, negative = cytotoxicity in [1] was 0.166% [at 19 µM]; in experiment [2], -6.94% [at 19 µM]; in [4], -17.6% [at 19 µM]; in experiment [8], 4.42% [at 19 µM]. Also, the activation is -1.84% [at 19 µM] in experiment [3], -2.57% [at 19 µM] in experiment [5] and 8.35% [at 19 µM] in experiment [9]. Moreover, the cAMP activity change in experiment [6] was 5.85% [at 18.9 µM]. Besides, the activity change, negative = inhibition in experiment [7] was -0.822% [at 19 µM].
For `CCN=C1C=CC(=C(c2ccc(N(CC)CC)cc2)c2ccc(N(CC)CC)cc2)c2ccccc21`, the Potency in experiment [1] is 2.16 µM (active); in experiment [2] it was 27.1 µM (active); in experiment [4], 21.6 µM (active); in experiment [8], 9.63 µM (active). The Potency entry in experiment [3] and in experiment [5] was “inactive” each time.
On to `Cn1cccc1`, for which the Potency result in experiment [1], in [2], in experiment [3], in [4], in [5] and in experiment [7] was “inactive” each time. In [8], the Potency result is “inactive”. For the same compound, the result in [6] and in experiment [9] was inactive.
Take `CCCCCCCC(OC)OC`: the Potency result in [1], in [2], in experiment [3], in [4], in experiment [7] and in experiment [8] was “inactive” throughout. The result in [6] and in experiment [9] was inactive.
On to `CCCC(C)CCC(C)=O` (stereo not given), for which the Potency entry in experiment [1], in [2], in experiment [3], in [4], in experiment [5] and in [7] was “inactive” in each case. The Potency entry in [8] is “inactive”. In addition, the result in experiment [6] and in [9] was inactive.
Take `OCCCCl`: the Potency entry in experiment [1], in experiment [2], in [3], in experiment [4], in [5] and in experiment [7] was “inactive” in each case. Also, the Potency entry in experiment [8] is “inactive”. In addition, the compound was called inactive in experiment [6] and in experiment [9].
Turning to `CCOC(=O)CC(C)O` (stereo not given), the Potency result in experiment [1], in [2], in experiment [3], in experiment [4], in [7] and in [8] was “inactive” in each case. The outcome in [6] and in [9] was inactive.
Turning to `c1cc[nH]c1`, the Potency result in experiment [1], in [2], in experiment [3], in experiment [4], in experiment [5] and in [7] was “inactive” in each case. For the same compound, the Potency entry in [8] was “inactive”. For the same compound, the outcome in experiment [6] and in experiment [9] was inactive.
Take `NC(=O)c1ccccc1N`: the Potency entry in experiment [1], in [2], in experiment [3], in [4], in experiment [5] and in experiment [7] was “inactive” in each case. In experiment [8], the Potency result was “inactive”. For the same compound, the result in experiment [6] and in [9] was inactive.
As for `Cc1c(C(=O)O)cccc1[N+](=O)[O-]`, the Potency entry in experiment [1], in [2], in experiment [3], in experiment [4], in experiment [7] and in experiment [8] was “inactive” throughout. Besides, the result in experiment [6] and in experiment [9] was inactive.
Turning to `O=C1NCCN1CCN1CCC(c2cn(-c3ccc(F)cc3)c3ccc(Cl)cc23)CC1`, the Potency is 15 µM (active) in experiment [1], 13.3 µM (active) in experiment [2] and 29.8 µM (active) in [7]. Further, the Potency entry in [3], in experiment [5] and in experiment [8] was “inactive” throughout. Moreover, the call in experiment [6] and in experiment [9] was inactive.
Take `CCCCCCCC(=O)OCC`: the Potency result in experiment [1], in experiment [2], in experiment [3], in experiment [5], in experiment [7] and in experiment [8] was “inactive” in each case. Moreover, the compound was called inactive in experiment [6] and in experiment [9].
Consider `CCCCCCCOC(=O)c1ccccc1C(=O)OCCCCCCC`, for which the Potency result in [1], in experiment [2], in experiment [3], in experiment [4], in [5] and in [7] was “inactive” in each case. Further, in [8], the Potency entry was “inactive”. The result in experiment [6] and in [9] was inactive.
Regarding `O=C1C=CC(=O)N1c1ccccc1`, the Potency in experiment [1] was 61.1 µM (active); in experiment [2] it was 27.3 µM (active); in [4], 48.6 µM (active); in [8], 68.6 µM (active). Also, the Potency result in experiment [3] is “inactive”.
As to `CN(C)CCOC(c1ccccc1)c1ccccc1` (tested in a mixture with another compound), the Potency result in [1], in experiment [3], in experiment [5] and in [7] was “inactive” each time. The Potency in experiment [2] was 69.1 µM (active). For the same compound, in [6], the result was inactive.
For `c1ccc(Sc2ccccc2)cc1`, the Potency result in [1], in [2], in experiment [3], in experiment [4], in [5] and in [7] was “inactive” in each case. Also, the Potency result in experiment [8] was “inactive”. Besides, the result in [6] and in [9] was inactive.
With `CCC1CCCCC1`, the Potency entry in experiment [1], in experiment [2], in [3], in [4], in experiment [7] and in experiment [8] was “inactive” in each case. Also, the outcome in experiment [6] and in experiment [9] was inactive.
Regarding `Cc1ccc(CCn2c3c(c4cc(Cl)ccc42)CN(C)CC3)cn1`, the Potency entry in experiment [1], in experiment [3], in [5], in [7] and in experiment [8] was “inactive” in each case. For the same compound, the Potency in experiment [2] and in experiment [4] was 26.6 µM (active) each time. The compound was classed as inactive in experiment [6] and in experiment [9].
Take `NC(=O)c1nc(-c2cccc(-c3cc(F)ccc3OCC(F)(F)C(F)(F)F)c2)n[nH]1`: the Potency entry in [1], in experiment [3] and in experiment [5] was “inactive” in each case. In addition, in experiment [2], the Potency was 61.1 µM (active). Further, the compound was called inactive in experiment [6].
For the compound `O=C1c2c(O)ccc(O)c2C(=O)c2c(NCCNCCO)ccc(NCCNCCO)c21`, the Potency in experiment [1] is 11.9 µM (active); in experiment [8] it was 26.6 µM (active). Moreover, the Potency result in experiment [2], in experiment [3] and in experiment [4] was “inactive” in each case.
With `CCCSS/C(CCO)=C(\C)N(C=O)Cc1cnc(C)nc1N`, the Potency result in [1], in [3], in [4], in [5], in experiment [7] and in experiment [8] was “inactive” throughout. In experiment [2], the Potency was 26.6 µM (active). Besides, the call in experiment [6] and in experiment [9] was inactive.
On to `C[C@H]1O[C@@H](O[C@H]2[C@@H](O)C[C@H](O[C@H]3[C@@H](O)C[C@H](O[C@H]4CC[C@@]5(C)[C@H](CC[C@@H]6[C@@H]5C[C@@H](O)[C@]5(C)[C@@H](C7=CC(=O)OC7)CC[C@]65O)C4)O[C@@H]3C)O[C@@H]2C)C[C@H](O)[C@@H]1O`, for which the Potency result in [1] and in experiment [8] was “inactive” in each case. Also, the Potency in experiment [2] is 86.4 nM (active) and 95.8 nM (active); in experiment [3] it was 0.172 µM (active); in experiment [4] it was 61.2 nM (active) and 76.1 nM (active). Besides, the outcome in experiment [9] was inactive.
On to `O=Cc1ccc(F)cc1`, for which the Potency entry in [1], in [2], in experiment [3], in [4], in [5] and in experiment [7] was “inactive” in each case. Besides, the Potency entry in experiment [8] is “inactive”. The compound was classed as inactive in experiment [6] and in [9].
